Laboratory results as given in PubChem BioAssay AID588477 (NMMLSC, 2011).
Active and inactive are the calls of the source.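 How the source made its calls: active means valid curve fit with half-effect dose at most 10 µM and total binding change across doses of 30 points or more; inactive means the rest.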

Each compound was assayed on Ras wt (assay: inhibitors of Bodipy-GTP binding across eight GTPases, SAR follow-up, selectivity assay for Cdc42 probe extension project, biochemical, round 1 SAR, Mg buffer, multiplex flow cytometry (AID 588477)). Conditions: GST-GTPase beads; series mostly up to 100 µM; percent response (remaining binding): at the top concentration.

Percent response (remaining binding), inactive:
O=C(C#Cc1ccccc1)c1cccc([N+](=O)[O-])c1 59.2%
NS(=O)(=O)c1ccc(N2N=C(c3ccccc3)CC2c2ccccc2)cc1 (stereo not drawn) 54.3%
COc1ccc(C2CC(c3ccccc3)=NN2c2ccc(S(N)(=O)=O)cc2)cc1 (stereo not drawn) -50.2%
